The panel holds about 79,000 compounds, 15% with a hit somewhere; the sample as a whole holds those more often. The source made the active and inactive calls. Rule as the data show it: active = growth inhibition above about 70%; inactive = the rest.
How the values were obtained:
[1] = NCI Yeast Anticancer Drug Screen. Data for the rad50 strain (AID 155);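 also: 0% = growth of vehicle-only cultures of the same strain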; settings: S. cerevisiae rad50 strain growth inhibition; at 50.0 µM; hits give high values
Procedure, shortened: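 Readout: growth inhibition relative to vehicle-treated cultures. Compound exposure was carried out in a genetically defined yeast strain deficient in DNA damage repair.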

[2] = NCI Yeast Anticancer Drug Screen. Data for the mec2-1 strain (AID 157); settings: S. cerevisiae mec2-1 strain, at 50.0 µM, hits give high values
Procedure, shortened: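 mec2-1 yeast strain, carrying an alteration in DNA damage repair or cell cycle control, was exposed to compounds; growth inhibition was measured relative to vehicle-treated controls.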

[3] = NCI Yeast Anticancer Drug Screen. Data for the sgs1 mgt1 strain (AID 161);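 also: 0% = growth of cultures given vehicle only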; settings: S. cerevisiae sgs1 mgt1 strain, at 50.0 µM, hits give high values
Procedure, shortened: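 Compounds are added to genetically altered yeast, and growth is compared with cultures given vehicle alone to give percent inhibition.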

[4] = NCI Yeast Anticancer Drug Screen. Data for the cln2 rad14 strain (AID 165);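 also: 0% = growth equal to vehicle treated cultures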; settings: S. cerevisiae cln2 rad14 strain, at 50.0 µM, hits give high values
Procedure, shortened: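 Yeast carrying cln2 and rad14 alterations (cell cycle control and DNA damage repair) were exposed to compounds. Growth inhibition was measured against vehicle-treated controls.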

[5] = NCI Yeast Anticancer Drug Screen. Data for the bub3 strain (AID 167); settings: S. cerevisiae bub3 mutant strain, at 50.0 µM, hits give high values
Procedure, shortened: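 Readout: yeast growth inhibition, expressed relative to vehicle-only wells. The test organism is a mutant strain from a panel with lesions in DNA repair or checkpoint genes.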

[6] = NCI Yeast Anticancer Drug Screen. Data for the mlh1 rad18 strain (AID 175); settings: S. cerevisiae mlh1 rad18 strain growth inhibition; at 50.0 µM; hits give high values
Procedure, shortened: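 Growth inhibition of the yeast strain was measured after compound exposure and expressed relative to vehicle-treated controls. The strain carries defined defects in DNA damage repair.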

Measured: growth inhibition

COC(=O)c1ccc(C2CCC(OC(c3ccccc3)c3ccccc3)CC2)cc1 (stereo unspecified)
inactive: [1] 39.6% | [2] -12.7% | [3] 26% | [4] -23.6% | [5] 0.85% | [6] -3.85%

CCCCCCC1OCCC(C)O1 (stereo unspecified)
inactive: [1] 7.6% | [2] 5.95% | [3] 16.9% | [4] -10.3% | [5] -22.4% | [6] 12.9%

O=[N+]([O-])c1cc(C(F)(F)F)ccc1Oc1cccc(C(F)(F)F)c1
inactive: [1] -13.4% | [2] 2% | [3] 5.6% | [4] -64.8% | [5] 42.6% | [6] 16.9%

O=C1C2=C(Nc3cc([N+](=O)[O-])ccc3N2)OC1c1ccc2c(c1)OCO2 (stereo unspecified)
inactive: [1] -10.4% | [2] -16.9% | [3] -15.1% | [4] 5.75% | [5] -28.2% | [6] -5.45%

C(=C\c1ccc(-c2ccccc2)cc1)/c1ccc(-c2ccccc2)cc1
inactive: [1] -16.2% | [2] -19.9% | [3] 4.4% | [4] -5.3% | [5] -16.7% | [6] -16.4%

O=C(CN1C(=O)CC(NC(=O)OCc2ccccc2)C1=O)NCC(=O)Oc1ccc([N+](=O)[O-])cc1 (stereo unspecified)
inactive: [1] 31.6% | [2] 20.9% | [3] 26.9% | [4] 7.7% | [5] 4% | [6] 22.1%

CCc1cccc(C)c1NC(=O)CCc1nnc2s/c(=C\c3cccc4ccccc34)c(=O)n12
inactive: [1] 25.6% | [2] 16.5% | [3] 19.8% | [4] 24.5% | [5] 2.1% | [6] 33.2%

C/C=C\c1ccc(OCCOC(C)=O)c(OC)c1
inactive: [1] 12% | [2] -13.6% | [3] -3.4% | [4] -28.2% | [5] -9.95% | [6] -15.8%

Cc1ccc(CC2CC(=O)c3ccccc3C2=O)cc1 (stereo unspecified)
inactive: [1] -7.6% | [2] 2.95% | [3] -4.55% | [4] -13.9% | [5] 3.65% | [6] -16.4%

O=C(NC1CCCCC1)C(c1ccccc1)c1ccccc1
inactive: [1] 8.85% | [2] -3.3% | [3] 0.4% | [4] -18.7% | [5] 1.85% | [6] -10.9%

COc1ccc(C2(C(OC)OC)NC(=O)N(Cc3ccccc3)C2=O)cc1 (stereo unspecified)
inactive: [1] 2.7% | [2] -10.6% | [3] -4.5% | [4] -49.4% | [5] -11.8% | [6] -10.3%

CNC1(C(=O)O)CCCCC1
inactive: [1] -0.35% | [2] -4.65% | [3] -2% | [4] 4.6% | [5] 4.85% | [6] -2.2%

O=c1ccc(-c2ccccc2)n[nH]1
inactive: [1] -25.4% | [2] -0.2% | [3] -28.3% | [4] 5% | [5] -25.8% | [6] -23.9%

CC#CC(O)(C(=O)OCCCN(C)C)C1CCCCC1 (stereo unspecified)
inactive: [1] 12.4% | [2] 3.55% | [3] 3.85% | [4] 2.25% | [5] 8.3% | [6] 9.25%

COc1n[n+]([O-])c(OC)cc1[N+](=O)[O-]
active: [6] 76.7%
inactive: [1] 51.7% | [2] 33.6% | [3] 33.9% | [4] 15% | [5] 17.6%

COc1ccc(Cl)cc1NC(C)=O
inactive: [1] 5.1% | [2] 8.1% | [3] 5.2% | [4] 7.25% | [5] 3.7% | [6] -7.65%

COc1cc(-c2cc(O)c(-c3ccc4ccccc4n3)c(=O)[nH]2)cc(OC)c1OC
inactive: [1] 6.75% | [2] 14.6% | [3] 1.6% | [4] 11.8% | [5] -27.1% | [6] 23.4%

O=C(CN(c1ccc(S(=O)(=O)O)cc1)c1ccc(S(=O)(=O)O)cc1)Nn1cnc2ccc(S(=O)(=O)N(c3ccc(S(=O)(=O)O)cc3)c3ccc(S(=O)(=O)O)cc3)cc2c1=O
inactive: [1] 29.1% | [2] 6.15% | [3] 31.2% | [4] 19.2% | [5] 26% | [6] 34.1%

C=CC(C)c1cccc(C=O)c1O (stereo unspecified)
inactive: [1] 0.3% | [2] -7.3% | [3] -0.3% | [4] -32% | [5] 17.8% | [6] 15.2%

NC(=S)N/N=C/c1ccc(F)cn1
inactive: [1] 22.9% | [2] 58.4% | [3] -1.5% | [4] -63.9% | [5] -5.4% | [6] 11.9%

CC(C)COC1=CC(=O)c2ccccc2C1=O
inactive: [1] 16.4% | [2] 17.4% | [3] 18.6% | [4] -1.05% | [5] 35% | [6] -7%

CN(C)c1ccc(-c2c(C#N)c(N)[nH]c(=S)c2C#N)cc1
inactive: [1] 9.9% | [2] -2.35% | [3] 4.7% | [4] 6.35% | [5] 16.9% | [6] 3.45%

Nc1nc(N)c2nc(-c3ccc(N(CCO)CCO)cc3)c(N)nc2n1
inactive: [1] -13.1% | [2] -14.8% | [3] -11.9% | [4] -34.9% | [5] 3.15% | [6] -15.9%

O=c1[nH]c(C(F)(F)F)c(CCc2ccccc2)c(=O)[nH]1
inactive: [1] 3.5% | [2] 20.1% | [3] 36.9% | [4] -3.8% | [5] 36.3% | [6] 29.8%

CCOC(=O)CNC=O
inactive: [1] 33.5% | [2] -6.1% | [3] -2.7% | [4] 26.4% | [5] -1.8% | [6] 8.55%

O=C(O)c1c(I)cc(I)c(O)c1I
inactive: [1] -1% | [2] -13.5% | [3] 1.75% | [4] 7.65% | [5] 10.9% | [6] -6.9%

COc1cc(C(=O)N2C[C@H](O)C[C@H]2C(=O)O)cc(OC)c1OC
inactive: [1] -18.4% | [2] -15.9% | [3] -32.8% | [4] -5.75% | [5] -16.4% | [6] -9.85%

CC(C)=CCCc1ccc2c(c1)C(=O)c1cc3c(cc1C2=O)OCO3
inactive: [1] -13.9% | [2] 15.1% | [3] 21.1% | [4] 9.6% | [5] 10.6% | [6] -2.1%

COC(=O)C12c3ccccc3C(c3ccccc31)c1c(N=O)ccc(NO)c12
active: [1] 99.2% | [2] 99.3% | [3] 99.1% | [4] 98.7% | [5] 99% | [6] 99%

CCOC(=O)Cc1cccnc1
inactive: [1] -27.6% | [2] -40% | [3] -14.1% | [4] 16.5% | [5] -12.2% | [6] -3.4%

CCCCCC#CC1OC1(C)C (stereo unspecified)
inactive: [1] -2.1% | [2] -8.05% | [3] -2.8% | [4] -27% | [5] 5.95% | [6] -12.2%

O=C(Nc1ccc(Cl)cc1)c1cccnc1
inactive: [1] 10.1% | [2] -10.7% | [3] 32.8% | [4] -8.5% | [5] 34.4% | [6] 15.6%

CN1C(C)(C)CC(O)(C(O)(c2ccccc2)c2ccccc2)CC1(C)C
inactive: [1] 10.4% | [2] -9.35% | [3] -14.6% | [4] -14% | [5] -11.2% | [6] 3.7%

Cc1ccccc1-n1c(=S)[nH]c2c(sc(=O)n2-c2ccccc2C)c1=O
inactive: [1] 3.95% | [2] -7.9% | [3] 0.8% | [4] 17.6% | [5] 0.1% | [6] -11.4%

CN1C(=O)C(=O)OC1=C(c1ccccc1)c1ccccc1
inactive: [1] 2.9% | [2] -4.6% | [3] 0.85% | [4] -30.9% | [5] -17.6% | [6] -18.2%

CC1(C)C2CC(NC(=O)c3ccc([N+](=O)[O-])cc3)C1C2 (stereo unspecified)
inactive: [1] 18.6% | [2] 4.6% | [3] -1.5% | [4] -4.9% | [5] 3.25% | [6] 11.9%

COc1cccc(CCO)c1OC
inactive: [1] 1.3% | [2] -13.2% | [3] 10.9% | [4] -10.4% | [5] 5.2% | [6] 10.9%

CCCCCCCCCCCCOc1cccc(OCCCCCCCCCCCC)c1
inactive: [1] 29.4% | [2] -4.75% | [3] 21.8% | [4] -41.1% | [5] -1.9% | [6] -19.1%

CN1CCc2c1nc(-c1ccccc1)c1c2N(C)CC1
inactive: [1] 2.2% | [2] -11% | [3] -6.4% | [4] 9.65% | [5] -18.2% | [6] -1.5%

COC(=O)/C(C#N)=C(\C)CC(C)C
inactive: [1] 13.2% | [2] -17.4% | [3] -20.1% | [4] -3.65% | [5] -24.4% | [6] -9%

CC(=O)OCC(OC(C)=O)C(OC(C)=O)C(OC(C)=O)c1cnn(-c2ccccc2)n1 (stereo unspecified)
inactive: [1] 4.05% | [2] 12.7% | [3] -20% | [4] -22.8% | [5] 5.6% | [6] 6%
